# Hit rate of the full screen: of about 310,000 compounds, about 14,000 (4.5%) showed an effect of 50% or more. The effect is printed as a negative number. The entries come from a sample that favours strong results as a whole.
# Molecular target: human ether-à-go-go-related gene (hERG) potassium channel (human, UniProt Q12809)
# Assay: primary screen, population patch clamp on CHO cells stably expressing hERG; higher = less effect of the substance
# 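Further: peak tail current of the secondary pulse compared with the same well before compound.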
# Chain of human ether-à-go-go-related gene (hERG) potassium channel (Q12809 whole entry, looked up): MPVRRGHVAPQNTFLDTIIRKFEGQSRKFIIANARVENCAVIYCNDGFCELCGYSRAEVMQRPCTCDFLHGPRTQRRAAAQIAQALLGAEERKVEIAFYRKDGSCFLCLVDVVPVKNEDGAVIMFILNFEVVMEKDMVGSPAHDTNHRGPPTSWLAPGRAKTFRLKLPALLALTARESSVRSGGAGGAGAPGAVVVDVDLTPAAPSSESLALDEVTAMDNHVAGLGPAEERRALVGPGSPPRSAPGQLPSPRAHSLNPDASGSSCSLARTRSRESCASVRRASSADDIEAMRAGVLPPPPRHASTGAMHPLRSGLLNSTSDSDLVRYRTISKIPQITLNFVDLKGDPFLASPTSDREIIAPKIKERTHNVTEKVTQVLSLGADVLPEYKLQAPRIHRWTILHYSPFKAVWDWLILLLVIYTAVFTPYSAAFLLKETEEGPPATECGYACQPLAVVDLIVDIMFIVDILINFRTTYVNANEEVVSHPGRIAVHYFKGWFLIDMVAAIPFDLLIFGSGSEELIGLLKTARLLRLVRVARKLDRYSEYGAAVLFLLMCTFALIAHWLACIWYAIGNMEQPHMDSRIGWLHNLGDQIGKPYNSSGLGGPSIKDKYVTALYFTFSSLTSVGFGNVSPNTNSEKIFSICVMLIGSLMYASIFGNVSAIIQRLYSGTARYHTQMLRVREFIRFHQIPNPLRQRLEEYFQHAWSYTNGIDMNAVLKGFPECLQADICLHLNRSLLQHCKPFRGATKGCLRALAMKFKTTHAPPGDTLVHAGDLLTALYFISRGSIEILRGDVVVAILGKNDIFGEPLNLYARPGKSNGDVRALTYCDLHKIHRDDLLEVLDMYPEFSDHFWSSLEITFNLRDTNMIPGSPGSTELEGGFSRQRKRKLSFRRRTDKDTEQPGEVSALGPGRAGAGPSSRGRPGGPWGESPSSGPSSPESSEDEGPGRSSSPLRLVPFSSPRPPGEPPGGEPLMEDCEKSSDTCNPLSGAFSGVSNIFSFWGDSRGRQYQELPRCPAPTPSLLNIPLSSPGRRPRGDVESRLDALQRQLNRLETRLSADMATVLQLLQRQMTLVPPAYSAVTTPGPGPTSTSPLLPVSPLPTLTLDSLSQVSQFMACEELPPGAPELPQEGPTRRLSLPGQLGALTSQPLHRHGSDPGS
row,Compound,"hERG current change (%, negative = inhibition) at 10uM [%]"
1,Cc1csc(NC(=O)c2c(-c3c(F)cccc3Cl)noc2C)n1,-10.9
2,O=C(Nc1ccc(-c2nc3ccccc3s2)cc1)C1=COCCO1,22.2
3,Cc1ccccc1-c1nc(CN2CCC(C(=O)NCCC3=CCCCC3)CC2)c(C)o1,-66.7
4,O=C(CCn1cncn1)N1CCCC(N2CCN(c3cccc(C(F)(F)F)c3)CC2)C1 (centres unmarked),-35.8
5,CCNc1ccc([N+](=O)[O-])cc1,4.89
6,CCCc1cc(=O)oc2cc(OCC(=O)NCCCN3CCOCC3)c(Cl)cc12,-73
7,CCN(CC)S(=O)(=O)c1ccc(NC(=O)c2cccc3c2C(=O)N(CCOC)C3)cc1,-1.36
8,O=C(c1ccc(F)cc1)N1CCN(c2cc(=O)[nH]nc2-c2ccccc2)CC1,-4.51
9,c1ccc(-c2noc(-c3ccc4c(c3)OCO4)n2)cc1,-3.33
10,CCN(C(=O)C1=COCCO1)c1nc2c(C)cccc2s1,-17.2
11,Cc1ccc(C2CC(=O)NC(SCCC(C)C)=C2C#N)cc1 (centres unmarked),-10.6
12,CC1CCN(c2nc3ccc(C(=O)O)cc3s2)CC1,22.8
13,CCOc1cccc(C(=O)Nc2ccc3c(c2)OCCO3)c1,3.35
14,COC(=O)C1C(O)=C(C=NCc2ccccc2)C(=O)CC1(C)C (centres unmarked),-5.13
15,c1ccc2[nH]c(CCCc3nc4ccccc4[nH]3)nc2c1,-7.32
16,CCOc1ccc(OCC)c(NC(=O)CN2CCN(c3cc(C)ccc3C)CC2)c1.Cl,-9.35
17,O=C(CN1C(=O)c2ccc([N+](=O)[O-])cc2C1=O)NC1CCCCCC1,1.09
18,COc1cc(C(c2c(C)[nH][nH]c2=O)c2c(C)[nH][nH]c2=O)ccc1OC(=O)c1cccc([N+](=O)[O-])c1,10.4
19,Cc1cccc(Nc2ccc(C(=O)N3CCOCC3)cn2)c1,10.7
20,Cc1ccc(-c2nc(P(=O)(c3ccccc3)c3ccccc3)c(N3CCOCC3)o2)cc1,-38.3
21,CCC/C=C1/CCCOC(C(=O)NCc2cc(C)n(C)n2)(C(F)(F)F)C1 (centres unmarked),5.48
22,COc1cccc(CN(C)CC(=O)NCc2ccccc2Cl)c1OC,-7.66
23,CC(C)(C)OC(=O)N1CCN(c2ccc([N+](=O)[O-])cc2)CC1,-73.3

row,Compound,"hERG current change (%, negative = inhibition) at 10uM [%]"
1,CC(=O)c1cccc(NC(=O)CN2CCN(S(=O)(=O)/C=C/c3ccccc3)CC2)c1,-53.9
2,CC(=O)Nc1ccc2nc(NC(=O)C(Cl)(Cl)Cl)sc2c1,31.1
3,CCN1C(=NCC(C)C)N[C@@H](CCc2ccccc2)[C@H](C(=O)NCC(C)C)[C@H]1C,-16.2
4,CCCNC(=O)C(Cc1cccc(Cl)c1)NC(=O)c1ccc(C#N)cc1 (centres unmarked),-11
5,CNC(=O)Nc1ccc(Cl)cc1,7.56
6,Cc1cc(NC(=O)c2ccc(F)cc2)n(-c2ccccc2)n1,-80.2
7,COC(=O)CCC(=O)Nc1ccccc1C(N)=O,23.1
8,Brc1ccccc1OCCCCCN1CCCC1,-33.9
9,CN1C2CCC1CC(N(CCc1ccccc1)C(=O)c1ccc(Cl)cc1)C2.Cl (centres unmarked),-83.2
10,O=C(Cn1nnc(-c2ccccc2)n1)NNC(=O)c1ccc(Br)cc1,17.6
11,Cc1cc(Br)ccc1NC(=O)CNC(=O)Cc1ccc(S(=O)(=O)N2CCOCC2)s1,-33.8
12,COC(=O)C1CCN(c2ccc([N+](=O)[O-])cc2)CC1,-21.7
13,COc1ccc(N(C)C(=O)c2cc3c(s2)-c2ccccc2S(=O)(=O)C3)cc1,-39.9
14,O=C(CN1CCCCCCC1)Nc1ccc(Cl)cc1Cl,35.9
15,O=C(CN1CCN(c2ccc([N+](=O)[O-])cc2Cl)CC1)N1CCOCC1,-45.2
16,Cl.O=C(CCN1CCc2ccccc2CC1)c1ccc2c(c1)OCCO2,-60.6
17,COc1cc(CN2CCN(S(=O)(=O)c3ccccc3)CC2)cc(OC)c1OC.O=C(O)C(=O)O,-5.31
18,BrC(/C=C\c1ccccc1)=N/Nc1nc(N2CCOCC2)nc(N2CCOCC2)n1,-39
19,S=C(NCCN1CCCCC1)Nc1ccc(Br)cc1,-69.1
20,Cc1ccc(C(=O)n2nc(-c3ccccc3)nc2NCc2ccco2)cc1,16
21,O=[N+]([O-])c1ccccc1CNCCCCO,-3.05
22,Fc1ccccc1CNCCc1ccc2c(c1)OCO2,-7.43
23,Cn1c(NCc2cccs2)nc2ccccc21,-11.1

row,Compound,"hERG current change (%, negative = inhibition) at 10uM [%]"
1,CC(C)CN(CC(C)C)C(=O)COc1ccccc1C(N)=O,7.55
2,CSc1nc(C)c2c(n1)N(c1ccc(O)cc1)CC2,4.88
3,C/C=C(\C)C(=O)NCCN1C2=NC[C@H](Cc3ccccc3)N2C[C@H]1Cc1ccc(O)cc1,1.99
4,COC(=O)c1[nH]c2ccccc2c1NC(=O)C(C)N1CC(C)OC(C)C1 (centres unmarked),5.31
5,CC#CCN(Cc1ccco1)C(=O)c1ccc(OC2CCN(Cc3ccccn3)CC2)cc1,-60.3
6,O=C(COC(=O)CCC1CCCC1)Nc1ccc(Cl)cn1,15.2
7,O=C(c1cccs1)N1CCN(Cc2ccccc2[N+](=O)[O-])CC1,-17.7
8,CC1(C)CC2CC(C)(CN2S(=O)(=O)c2cccc(C(=O)OCC(=O)NC(N)=O)c2)C1 (centres unmarked),-57.1
9,C=CCOC(=O)/C(=C\c1ccccc1)NC(=O)c1ccco1,1.97
10,O=C(c1ccco1)N1CCN(CC(=O)N2CCCc3c2c(=O)oc2ccc(O)cc32)CC1,-5.14
11,C=CCNc1cnn(-c2ccc(C)cc2)c(=O)c1Sc1ccc(C)cc1,-79.4
12,COc1ccc(/C(C)=N/NC(=O)CCC(=O)Nc2ccc(Cl)cc2Cl)c(OC)c1,-3.74
13,COCCCNc1nc2c(c(=O)[nH]c(=O)n2C)n1CC(O)COc1ccccc1C (centres unmarked),-7.62
14,Cc1cccc(CCN2C(Nc3ccccc3)=NC[C@@H]2CC(C)C)c1,-67.5
15,O=c1oc2ccc(C#CC3(O)CCCCC3)cc2cc1-n1cc(C2(O)CCCCC2)nn1,24.7
16,Cc1ccc(-c2c[n+]3c(n2-c2ccccc2)CCC3)cc1.[Br-],-48.9
17,Cl.Nc1nonc1C(=O)NCCNCc1ccccc1OCc1ccccc1F,-60.5
18,COc1cc2c(cc1OC)C(c1ccccc1)N(C(=O)c1ccccc1)CC2 (centres unmarked),-13.1
19,Cc1ccc(CN2CCC(CNC(=O)Nc3ccccc3F)CC2)cc1,-69.7
20,Cc1[nH]c2ccccc2c1SCCN,2.5
21,COc1ccccc1NS(=O)(=O)c1cccc(C(=O)N/N=C/c2ccc(N3CCOCC3)cc2)c1,-8.32
22,CCN1CCN(c2nc(N)c([N+](=O)[O-])c(Nc3ccc(C)c(C)c3)n2)CC1,-6.91
23,Clc1nc(CN2CCOCC2)nc2sc3c(c12)CCC3,14.5

row,Compound,"hERG current change (%, negative = inhibition) at 10uM [%]"
1,O=[N+]([O-])c1cc(Cl)ccc1N1CCCC1,5.05
2,N#C/C(=C\c1c(N2CCN(Cc3ccccc3)CC2)nc2ccccn2c1=O)S(=O)(=O)c1ccccc1,0.944
3,CCN(c1ccccc1)S(=O)(=O)c1ccc(C(=O)Oc2ccc(C(C)=O)cc2)cc1,8.41
4,COC(=O)c1[nH]c2ccc(C)cc2c1NC(=O)NC1CCCCC1,8.55
5,S=c1[nH]nc(-c2ccncc2)n1/N=C/C=C/c1ccccc1,8.71
6,CCc1ccc2[nH]c(=O)c(CN(CCO)C(=O)NCc3ccccc3)cc2c1,3.64
7,O=C(NCCCN1CCCC1=O)[C@H](CSCc1ccccc1)N1Cc2ccccc2C1=O,1.78
8,Cc1ccc(-n2ncc(C(=O)Nc3cc(Cl)ccc3Cl)c2C2CCNCC2)cc1.Cl,-62
9,CCCCn1nc(C(=O)Nc2ccccc2N2CCCC2)c2ccccc2c1=O,-9.4
10,S=c1[nH]nc(-c2cc(-c3ccsc3)n[nH]2)n1-c1cccc2ccccc12,-12.6
11,O=C(NNC(=O)C12CC3CC(CC(C3)C1)C2)c1csc(N2CCOCC2)n1,11.3
12,COc1cccc(CN(C)CC(=O)NCc2ccccc2Cl)c1,-5.14
13,CC(=O)N1CCc2cc(S(=O)(=O)Nc3ccc(C)cc3)ccc21,16.9
14,FC(F)(F)c1cccc(Cc2noc(CN3CCC(N4CCCCC4)CC3)n2)c1,-74.7
15,CCC(=O)N1CCN(c2ccc(NC(=O)c3cccs3)cc2)CC1,-0.84
16,CCC(Sc1nc(-c2ccccc2)c(C#N)c(=O)[nH]1)C(=O)Nc1nnc(C)s1 (centres unmarked),1.73
17,CC1(C)CC2CC(C)(CN2S(=O)(=O)c2cccc(C(=O)OCC(N)=O)c2)C1 (centres unmarked),-7.62
18,O=C(CN(Cc1ccc(F)cc1)C(=O)CCC(=O)Nc1nccs1)NCc1ccccc1,-35.6
19,Cc1ccc(S(=O)(=O)NCC(c2cccnc2)N2CCc3ccccc32)cc1 (centres unmarked),-2.1
20,O=C(/C=C/c1ccc2c(c1)OCO2)Nc1nc(-c2ccc(F)cc2F)cs1,9.08

# — PMC4336329 (PLoS ONE, 2015)
